In PubChem BioAssay AID720603 (Broad Institute, 2013):
Measured potencies and affinities stand elsewhere. Inconclusive results are not listed. Calls of active or inactive are those of the source.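 How the source made its calls: active means every test run gave an active call, each with a potency at or below twice the top valid dose; inconclusive means test runs disagree, or curve fits are weak or unclear; inactive means every test run inactive, including wrong-way signal.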

Assay: cytotoxicity in mouse C2C12 myoblasts – cell-based, CellTiter-Glo ATP luminescence, 8/24/48 h, dry powder, cytotoxicity control for HRAS target identification, dose response (AID 720603)

Cc1onc(C(=O)N2CCN(C(c3ccncc3)c3ccncc3)CC2)c1[N+](=O)[O-]
outcome: inactive
